Data taken from PubChem BioAssay (NCI).
Several values for one entry are separate records, joined by “and”; a condition that tells them apart may be missing. Identical values can stand only once. About 83,000 compounds went through this panel and 20% of them were active in at least one assay; those are over-represented in the sample as a whole.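 Method: cells in 96-well plates; compound added at one concentration; 48 h incubation; percent growth measured; values under 10 scored active.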 Activity calls are given as the source filed them.

These compounds were tested on MDA-MB-468 breast (assay: NCI-60 one-dose screen, 48 h (100 = growth as untreated, 0 = no growth, -100 = all killed)). Conditions: 10 µM unless noted.

Row | SMILES | growth
1 | Cn1cc(-c2nonc2-c2c[nH]c3ccccc23)c2ccccc21 | -4.56% (active)
2 | COc1ccc(-c2cn[nH]c2-c2cc(OC)c3c(c2)OCCO3)cc1 | 5.64% (active)
3 | CC1Cc2c(Cl)ncnc2N(C)c2ccc(F)cc21 (stereo not given) | 64.5% (inactive)
4 | COc1ccc(C/C(=C(\C)c2ccc(OCCN3CCCC3)cc2)c2ccc(OCCN3CCCC3)cc2)cc1 | 33.2% (inactive)
5 | O=C(/C=C/c1ccccc1)c1ccc2ccccc2c1 | 47.8% (inactive)
6 | O=C1Nc2cc(Cl)ccc2Oc2cc(Oc3ccccc3)ccc21 | 1.71% (active)
7 | CO[C@H]1CC[C@@]2(C)C(=CC[C@H]3[C@@H]4C[C@H](O)C[C@@]4(C)CC[C@@H]32)C1 | -12.8% (active)
8 | O=C1/C(=C/C=C/c2ccco2)SC(=S)N1C1CCCCC1 | 43.4% (inactive)
9 | N#CSCc1ccc(CSC#N)c(Cl)c1 | 44.1% (inactive)
10 | O=C(/C=C/c1c(Cl)nc2sccn12)c1ccc(F)c(F)c1 | 35.4% (inactive)
11 | CCN(CC)C(=O)C1CCN(C(=O)c2ccccc2)CC1 | 109% (inactive)
12 | CN(C)Cc1cc(C(C)(C)CC(C)(C)C)ccc1O | 100% (inactive)
13 | CN(C)CCNC(=O)c1cccn2c(=O)c3cc4ccccc4cc3nc12 | -43.6% (active)
14 | CC(=O)Nc1nc(C)c(C(=O)N/N=C/N2CCOCC2)s1 | 116% (inactive)
15 | COc1ccc(-n2nc(C(=O)Nc3ccc(F)cc3)nc2-c2cc(OC)c(OC)c(OC)c2)cc1 | 91.9% (inactive)
16 | CC1NC(=S)NC(=O)/C1=C/c1cc(=O)oc2c1ccc1ccccc12 (stereo not given) | 103% (inactive)
17 | O=c1nc(Nc2nc3ccccc3s2)[nH]c(=O)c2ccccc12 | 99.4% (inactive)
18 | Cc1ccc(C(C(N)=O)C(C(N)=O)c2ccccc2)cc1 (stereo not given) | 105% (inactive)
19 | CCOc1ccc([C@H]2C(C(=O)c3ccc(Cl)cc3)C3(N[C@@H]2c2ccccc2)C(=O)Nc2ccc(Br)cc23)cc1 (stereo not given in full) | -17.1% (active)
20 | CN1CCN(Cc2ccc(NC(=O)c3cncc(C#Cc4cnc5cccnn45)c3)cc2C(F)(F)F)CC1 | 37.8% (inactive)

Row | SMILES | growth
21 | O=C(CSc1nc2sc3c(c2c(=O)n1Cc1ccccc1)CCCC3)N1CCN(c2ccccc2)CC1 | 106% (inactive)
22 | CCC(=O)Nc1cc(Nc2cc(NC3CC3)n3ncc(C#N)c3n2)ccc1C | 1.64% (active)
23 | COc1ccc2nc3cc(Cl)ccc3c(Nc3cc(CN4CCCC4)c(O)c(CN4CCCC4)c3)c2n1 | -53.3% (active)
24 | C#CCOc1ccc(-c2csc(NC(=O)C=C)n2)cc1NS(=O)(=O)c1cccc2c(N(C)C)cccc12 | 11.3% (inactive)
25 | O=C(CCc1nnc(CN(c2ccccc2)c2ccccc2)o1)c1nc2ccccc2[nH]1 | 89.1% (inactive)
26 | COc1cccc(/C=C2\COc3ccc(O)c(O)c3C2=O)c1 | -11.1% (active)
27 | COc1cc(-c2nc3sccn3c2-c2ccnc(NCCNS(=O)(=O)c3ccc(F)cc3)n2)ccc1F | 4.24% (active)
28 | CS(=O)(=O)OCC1NC(=O)C(COS(C)(=O)=O)NC1=O (stereo not given) | 87% (inactive) and 79.3% (inactive)
29 | c1ccc2c(c1)ncn2-c1nc2ccccc2n2c1nc1ccccc12 | -40.5% (active)
30 | COc1ccc(-c2nc(N=Nc3c(O)[nH]c4ccccc34)nc(N3CCOCC3)c2C#N)cc1 | 71% (inactive)
31 | COc1ccc(/C=C/C(c2cc(OC)c(OC)c(OC)c2)n2ccnc2)cc1O (stereo not given) | 40.6% (inactive)
32 | CCOC(=O)C(COS(C)(=O)=O)(COS(C)(=O)=O)C(=O)OCC | 122% (inactive)
33 | COc1ccc(-c2ccc(-c3ccc(C(=N)N)cn3)o2)cc1 | 48.7% (inactive)
34 | Fc1ccc(-c2cc3nc(C(Cl)Cl)nc(-c4ccco4)n3n2)cc1 | -43.6% (active)
35 | NCCSSC/C=C\CSSCCN | 94.6% (inactive)
36 | CCOC(=O)c1cc(C)n(-c2ccc(C(=O)O)cc2)c1C | 65.5% (inactive)
37 | O=C(CCCCCCN1CC(=O)N2[C@@H](c3ccc(Cl)c(F)c3)c3[nH]c4ccccc4c3C[C@H]2C1=O)NO | 85.5% (inactive)
38 | COc1cc2c(-c3nc4cc(Cl)c(F)cc4s3)cc(=O)oc2c(C)c1OC | -58.7% (active)
39 | COc1ccccc1/C=C\C(=O)c1ccccc1 | 82.7% (inactive)
40 | NC1=NC(=O)C(c2ccccc2)(c2ccccc2)S1 | 111% (inactive)
